From PMC5540273 (PLoS ONE, 2017)

test system: TYK2(JH2domain-pseudokinase)
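Also: kd values determined as follow-up on hits from a single-replicate KINOMEscan panel screen.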

SMILES	Kd
Nc1ncnc2[nH]c(-c3ccccc3)nc12 [AH5015]	0.096 µM
Cc1csc(-c2nc(Nc3ccncc3)c3ccccc3n2)n1 [GW869640]	0.53 µM
COc1ccc2nc(-c3cccc(C)n3)nc(Nc3ccncc3)c2c1 [GSK204919]	2 µM

test system: ULK3

SMILES	Kd
COc1ccccc1-c1ccc2c(NC(=O)C3CC3)n[nH]c2n1 [SB-711239]	> 10 µM
COc1cc(Nc2nccc(N3CCC(NC(=O)Nc4cc(C)ccc4C)C3)n2)cc(OC)c1OC (centres unmarked) [GSK1379762]	4.3 µM
COc1ccc(CNC(=O)NC2CCN(c3ccnc(Nc4cc(OC)c(OC)c(OC)c4)n3)C2)cc1 (centres unmarked) [GSK1379748]	0.55 µM

test system: T1, VPS34
T1 construct: gene PIK3C3

SMILES	Kd
Cc1c(Cn2ccn3c(=O)cc(N4CCOCC4)nc23)cccc1C(F)(F)F [GSK2289044]	0.064 µM
CS(=O)(=O)c1ccc(-c2c(-c3ncn[nH]3)sc(N3CCOCC3)c2C#N)cc1	0.11 µM
O=c1cc(N2CCOCC2)nc2n(Cc3cccc(Cl)c3Cl)ccn12 [GSK2286295]	0.0021 µM
Cc1cccc(-c2nc(-c3ccc(S(C)(=O)=O)cc3)sc2-c2ccnc(NCCc3ccccc3)c2)c1	8.4 µM
Cc1nnc(-c2ccc3occ(-c4ccc(S(C)=O)cc4)c3c2)[nH]1 (centres unmarked)	0.062 µM
